Measurements from the supplement of paper PMC12350171.
Counter-ions that a name gives are not always drawn.

Experiments:
Test in all cases: growth AUC normalised to DMSO control (median) (fraction of control); higher = less growth inhibition, active = hit call of the paper
Conditions in all cases: 20 µM;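 active = normalised median growth AUC below 0.1 of DMSO control; inactive = AUC 0.1 or higher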
P. vulgatus RND KO = test system: P. vulgatus RND KO
Method in brief: (§1)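 Anaerobic growth was tracked hourly at OD578 for 24 h in 96-well plates of mGAM seeded at OD578 0.01 with each approved-drug library compound at 20 μM and 1% DMSO. Strains had first been passaged twice overnight without oxygen. Three biological replicates were run. The reported median is the area under the curve, calculated by the trapezoidal rule on curves truncated at entry into stationary phase and normalised to vehicle wells on the same plate.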

P. vulgatus WT = test system: P. vulgatus WT
Method in brief: as §1

[1] = test system: S. enterica typhimurium WT
Method in brief: as §1

[2] = test system: S. enterica typhimurium tolC KO
Method in brief: as §1

Measured: growth AUC normalised to DMSO control
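Further: active when median AUC fell below 0.1.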

CCCCCCNC(=O)n1cc(F)c(=O)[nH]c1=O [Carmofur]
inactive: [1] 0.806 | [2] 0.717
active: P. vulgatus RND KO 0.0803 | P. vulgatus WT 0.0792

CCCCCCOc1ccccc1C(N)=O [Exalamide]
inactive: P. vulgatus RND KO 1.01 | P. vulgatus WT 1.04 | [1] 1 | [2] 0.917

OC[C@H]1O[C@@H](c2ccc(Cl)c(Cc3ccc(O[C@H]4CCOC4)cc3)c2)[C@H](O)[C@@H](O)[C@@H]1O [Empagliflozin]
inactive: P. vulgatus RND KO 1.02 | P. vulgatus WT 1.04 | [1] 1.01 | [2] 0.992

O=C(NCCCN1CCOCC1)c1ccc(Cl)cc1 [Eprobemide]
inactive: P. vulgatus RND KO 1.04 | P. vulgatus WT 1.03 | [1] 1.01 | [2] 1

CC(C(=O)O)c1ccc(N2CC=CC2)c(Cl)c1 (stereo not drawn) [Pirprofen]
inactive: P. vulgatus RND KO 1.08 | P. vulgatus WT 1.06 | [1] 1 | [2] 1

O=S(=O)(c1cccc2cnccc12)N1CCCNCC1 [Fasudil Hydrochloride]
inactive: P. vulgatus RND KO 1 | P. vulgatus WT 1 | [1] 1 | [2] 1.01

Nc1ccc2cc3ccc(N)cc3nc2c1 [Proflavine hemisulfate]
inactive: P. vulgatus RND KO 0.996 | P. vulgatus WT 0.995 | [1] 0.955 | [2] 0.91

O=C1c2cccc3c2[C@H](CCC3)CN1[C@@H]1CN2CCC1CC2 [Palonosetron hydrochloride]
inactive: P. vulgatus RND KO 0.973 | P. vulgatus WT 1 | [1] 1 | [2] 0.998

COc1c(O)cc2c(c1O)[C@@H]1O[C@H](CO)[C@@H](O)[C@H](O)[C@H]1OC2=O [Bergenin]
inactive: P. vulgatus RND KO 1.04 | P. vulgatus WT 1.01 | [1] 1.02 | [2] 0.995

CCCN1CCCC[C@H]1C(=O)Nc1c(C)cccc1C [Ropivacaine hydrochloride]
inactive: P. vulgatus RND KO 1.02 | P. vulgatus WT 1.03 | [1] 0.997 | [2] 1

CC(C)Nc1ncccn1 [Isaxonine]
inactive: P. vulgatus RND KO 0.976 | P. vulgatus WT 0.953 | [1] 0.999 | [2] 1

COc1nc(N)nc2c1ncn2[C@@H]1O[C@H](CO)[C@@H](O)[C@@H]1O [Nelarabine]
inactive: P. vulgatus RND KO 0.98 | P. vulgatus WT 0.981 | [1] 0.997 | [2] 0.981

Nc1cc(C(Cl)=C(Cl)Cl)c(S(N)(=O)=O)cc1S(N)(=O)=O [Clorsulon]
inactive: P. vulgatus RND KO 1.02 | P. vulgatus WT 0.998 | [1] 1 | [2] 0.999

CC(=O)c1cc2cccc(OCC(O)CNC(C)C)c2o1 (stereo not drawn) [Befunolol]
inactive: P. vulgatus RND KO 1.03 | P. vulgatus WT 1.06 | [1] 1 | [2] 1

CC(=O)OC[C@H]1O[C@@H](n2ncc(=O)[nH]c2=O)[C@H](OC(C)=O)[C@@H]1OC(C)=O [Azaribine]
inactive: P. vulgatus RND KO 0.972 | P. vulgatus WT 0.956 | [1] 1 | [2] 1

C=C(NC(=O)C(=C)NC(=O)c1csc(C2=N[C@@H]3c4csc(n4)[C@H]4NC(=O)c5csc(n5)[C@H]([C@](C)(O)[C@@H](C)O)NC(=O)[C@H]5CSC(=N5)/C(=C/C)NC(=O)[C@H]([C@@H](C)O)NC(=O)c5csc(n5)[C@]3(CC2)NC(=O)[C@H](C)NC(=O)C(=C)NC(=O)[C@H](C)NC(=O)[C@H]([C@@H](C)CC)N[C@@H]2C=Cc3c([C@H](C)O)cc(nc3[C@H]2O)C(=O)O[C@@H]4C)n1)C(N)=O [Thiostrepton]
active: P. vulgatus RND KO 0.0151 | P. vulgatus WT 0.0162
inactive: [1] 1 | [2] 1

CC(C)c1ccc2oc3nc(N)c(C(=O)O)cc3c(=O)c2c1 [Amlexanox]
inactive: P. vulgatus RND KO 1.02 | P. vulgatus WT 1.01 | [1] 0.996 | [2] 0.971

CC1(C)S[C@@H]2[C@H](NC(=O)C(C(=O)O)c3ccccc3)C(=O)N2[C@H]1C(=O)O (stereo partly drawn) [Carbenicillin disodium salt]
active: P. vulgatus RND KO 0.0099 | P. vulgatus WT 0.00958 | [1] 0.0868 | [2] 0.00344

COC(=O)C1=C(C)NC(C)=C(C(=O)O[C@H]2CCN(Cc3ccccc3)C2)[C@H]1c1cccc([N+](=O)[O-])c1 [Barnidipine Hydrochloride]
inactive: P. vulgatus RND KO 1.1 | P. vulgatus WT 1.11 | [1] 0.998 | [2] 0.961

CN[C@@H]1CCc2[nH]c3ccc(C(N)=O)cc3c2C1 [Frovatriptan succinate]
inactive: P. vulgatus RND KO 1.02 | P. vulgatus WT 1.02 | [1] 1 | [2] 1

CCC(NC(C)C)C(O)c1ccc(O)c2[nH]c(=O)ccc12 (stereo not drawn) [Procaterol hydrochloride]
inactive: P. vulgatus RND KO 1.08 | P. vulgatus WT 1.09 | [1] 1 | [2] 0.987

CCOC(=O)Nc1ccc(NCc2ccc(F)cc2)nc1N [Flupirtine]
inactive: P. vulgatus RND KO 1.08 | P. vulgatus WT 1.05 | [1] 1 | [2] 0.979

CCCC(=O)N1CCCN(c2nc(N)c3cc(OC)c(OC)cc3n2)CC1 [Bunazosin hydrochloride]
inactive: P. vulgatus RND KO 1.01 | P. vulgatus WT 1.01 | [1] 1 | [2] 0.994

CC1(C)S[C@@H]2[C@H](NC(=O)[C@H](N)c3ccccc3)C(=O)N2[C@H]1C(=O)OC1OC(=O)c2ccccc21 (stereo partly drawn) [Talampicillin hydrochloride]
active: P. vulgatus RND KO 0.00561 | P. vulgatus WT 0.00787 | [1] 0.00491 | [2] 0.00469

CC(COc1ccccc1)NN (stereo not drawn) [Phenoxypropazine dihydrochloride]
inactive: P. vulgatus RND KO 1.07 | P. vulgatus WT 1.08 | [1] 1.01 | [2] 0.994

NC(=O)[C@@H]1CCCN1C(=O)[C@H](Cc1c[nH]cn1)NC(=O)[C@@H]1CCC(=O)N1 [Thyrotropin-Releasing Hormone]
inactive: P. vulgatus RND KO 1.05 | P. vulgatus WT 1.04 | [1] 0.996 | [2] 1.01

CCOC(=O)OC(C)OC1=C(C(=O)Nc2ccccn2)N(C)S(=O)(=O)c2ccccc21 (stereo not drawn) [Ampiroxicam]
inactive: P. vulgatus RND KO 0.999 | P. vulgatus WT 0.988 | [1] 1 | [2] 0.986

COc1ccc2cc1Oc1ccc(cc1)C[C@H]1c3c(cc4c(c3Oc3cc5c(cc3OC)CCN(C)[C@@H]5C2)OCO4)CCN1C [Cepharanthine]
inactive: P. vulgatus RND KO 0.999 | P. vulgatus WT 0.973 | [1] 1.02 | [2] 0.998

COc1cccc(OC)c1C(=O)N[C@@H]1C(=O)N2[C@@H]1SC(C)(C)[C@@H]2C(=O)O [Methicillin sodium]
inactive: P. vulgatus WT 0.708 | [1] 0.99 | [2] 0.482

COc1cc2c(cc1OC)C(=O)C(CC1CCN(Cc3ccccc3)CC1)C2 (stereo not drawn) [Donepezil hydrochloride]
inactive: P. vulgatus RND KO 0.997 | P. vulgatus WT 1.01 | [1] 0.997 | [2] 0.981

CC1(C)S[C@@H]2[C@H](NC(=O)[C@H](N)c3ccccc3)C(=O)N2[C@H]1C(=O)O [Ampicillin sodium salt]
inactive: [1] 0.773 | [2] 0.112

CO/N=C(\C(=O)N[C@@H]1C(=O)N2C(C(=O)OCOC(=O)C(C)(C)C)=C(/C=C\c3scnc3C)CS[C@H]12)c1csc(N)n1 [Cefditoren Pivoxil]
inactive: [1] 0.905 | [2] 0.387
